Compound activity: PubChem, National Center for Advancing Translational Sciences (NCATS)
The full list was thinned out, with hits kept by preference.
Integrin act MD = qHTS for Activators of Integrin-Mediated Alleviation for Muscular Dystrophy. alpha7betagal myoblasts, beta-gal FDG fluorescence, 48 h. Potency, µM (doses to about 38.3 µM), for the others: top-dose activation, hits mostly activators. 350,000 tested, 0.064% active. AID 624291, 2012;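 further: potency means the concentration at half of the fitted maximal effect; 100% = response of the positive control SU9516; nearly all actives have a fitted effect of over 60% in size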
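Alpha7betagal+/- myoblasts (passage 13) were plated 16-24 hr, then exposed to compounds (1:260 dilution of DMSO stock) for 48 hours at 37C. After MPER lysis, β-galactosidase reporter activity was read as FDG fluorescence (ex 480/em 540) after 30 minutes.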
Giardia kill = Small Molecules that selectively kill Giardia lamblia: qHTS; Giardia lamblia trophozoite viability; AID 540267, 2011; activity change, % at 7.66 µM, hits read low; 340,000 tested, 0.15% active; in the data active means activity change below about -80%; inconclusive means between about -30% and that limit;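 further: parasites exposed to compound for two days anaerobically before the ATP read; on the % scale 0 is the no-effect control and ±100 the full control effect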
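Killing of trophozoites was scored by loss of ATP luminescence after a 48 hrs anaerobic exposure to compounds at 37 deg C, using 100 cells per well.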
RORg inh = qHTS for inhibitors of ROR gamma transcriptional activity. Nuclear receptor ROR-gamma (Mus musculus), P51450. Drosophila S2 Gal4-RORgamma UAS-luciferase reporter, 20 h. Potency, µM (highest dose often 53.6 µM), without a hit: top-dose activity change, negative = inhibition, most hits filed as inhibitors. 310,000 tested, 5.4% active. AID 2551, 2010; further: potency means the concentration at half of the fitted maximal effect; on the % scale 0 is the no-effect control and ±100 the full control effect; nearly all actives have a fitted effect of over 60% in size
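Luminescence from a UAS-regulated Photinus luciferase reporter in stably transfected Drosophila Schneider cells is measured; decreased signal marks ROR gamma inhibition. Fusion expression is induced by 700 uM copper sulfate for 20 hr.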
ERG-DNA inh = qHTS for Small Molecule Inhibitors of the ERG Ets/DNA interaction | fluorescence polarization, His-ERG Ets domain / labelled DNA | Potency, µM (doses to about 76.9 µM), for inactives: at the top dose FP activity, negative = inhibition, hits mostly inhibitors | 370,000 tested, 0.028% active; active means well fitted inhibition curve with a large enough effect in the polarisation, with a control signal flat; inconclusive means small, poorly fitted or top-dose-only effect, or effect the other way, or a change in a side signal; inactive means no such curve, though single readings can be large or run the other way; the % refers to the polarisation;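 further: polarization taken with two DNA probes labelled with fluorescein and Texas red; potency means the concentration at half of the fitted maximal effect; % of control where 0% means no effect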
Target sequence (P11308 whole entry, looked up, the tested form may be a part): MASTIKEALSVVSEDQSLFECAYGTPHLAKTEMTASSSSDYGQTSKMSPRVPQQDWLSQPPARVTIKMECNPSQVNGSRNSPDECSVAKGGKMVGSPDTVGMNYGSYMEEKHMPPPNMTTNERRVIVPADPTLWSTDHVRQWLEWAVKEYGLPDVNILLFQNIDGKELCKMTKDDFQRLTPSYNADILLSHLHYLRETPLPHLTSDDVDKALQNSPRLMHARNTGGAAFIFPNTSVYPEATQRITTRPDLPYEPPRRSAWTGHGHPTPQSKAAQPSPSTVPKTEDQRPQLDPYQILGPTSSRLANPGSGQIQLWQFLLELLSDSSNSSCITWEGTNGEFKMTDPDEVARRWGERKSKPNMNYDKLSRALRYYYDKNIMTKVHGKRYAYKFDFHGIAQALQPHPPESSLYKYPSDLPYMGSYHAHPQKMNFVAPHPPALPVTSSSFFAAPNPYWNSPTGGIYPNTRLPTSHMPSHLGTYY
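His-tagged ERG Ets domain (1 uM in the protein solution; 300mM KCl, 50mM Tris-HCl, 1mM EDTA, 1mM DTT, pH 7.5) received compound, then a probe mix of 5 nM fluorescein-DNA and 100nM Texas-615-DNA. Fluorescence polarization was read for both dyes.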
VP16 counter = VP16 counterscreen qHTS for inhibitors of ROR gamma transcriptional activity; Drosophila S2 Gal4-VP16 UAS-luciferase, luminescence, 20 h; Potency, µM (top dose mostly 53.6 µM), inactives show at the top dose activity, negative = inhibition, usual class: inhibitors; 310,000 tested, 3.5% active;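 further: Gal4-VP16 expression switched on by copper sulfate through the metallothionein promoter; potency means the concentration at half of the fitted maximal effect; on the % scale 0 is the no-effect control and ±100 the full control effect; nearly all actives have a fitted effect of over 50% in size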
* = called active by the depositor; ? = inconclusive; / = not tested or not shown; [ ] = dose if it differs, or a comment. Unless noted, the call rests on the fitted dose curve; in most records, active means well fitted curve in the direction sought with a large enough effect; inconclusive means small, poorly fitted or top-dose-only effect, or another doubt; inactive means no such curve, though single readings can be large; an effect the other way counts as inactive or inconclusive.

SMILES | Integrin act MD | Giardia kill | RORg inh | ERG-DNA inh | VP16 counter
COc1ccccc1-c1cn[nH]c1-c1ccc(OCc2ccccc2)cc1O | -39.7% | 4.7 | 6.31µM* | -11.3% | ?
CCC(NC(=O)Nc1nnc(C(F)(F)F)s1)(C(F)(F)F)C(F)(F)F | -62.4% | 1.2 | ? | -5.7% | 3.55µM*
CCNC(=S)NNC(=O)C1CCCCC1 | 9.5% | -0.2 | 12.6µM* | 0.6% | ?
CCCn1c(N)c(C(=O)CSc2nnc3ccccn23)c(=O)n(C)c1=O | 23.6% | 9.7 | / | 3.9% | /
C/C=C(\C=C\[C@@H](C)C/C=C/CC/C=C/C=C\C[C@@H](OC)/C(C)=C\C=C(C)C)CC(=O)O | / | / | -1.6% | / | -2.4%
Oc1ccccc1/C=N/n1c(-c2ccccc2)n[nH]c1=S | -16.5% | -7.4 | 11.2µM* | 1.6% | -20.5%
C/C(=N/NC(=O)CN(c1ccccc1)S(=O)(=O)c1ccccc1)c1ccccc1O | -49.7% | -21.6 | 0.708µM* | -5.9% | 0.794µM*
O=C(Nc1ccccc1N1CCOCC1)c1ccc(F)c(S(=O)(=O)N2CCOCC2)c1 | -0.3% | -15.3 | / | -5.5% | /
O=C(NCc1cccnc1)/C(=C\c1ccc(-c2ccc(Cl)c(Cl)c2)o1)S(=O)(=O)c1ccccc1 | -61.9% | -24.6 | 8.91µM* | -11.7% | 5.62µM*
Cc1cc(C)nc(Nc2cccc(C(F)(F)F)c2)n1 | -17.1% | 16.0 | 10.3% | -6.8% | 5.0%
O=C(/C=C/Nc1ccc([N+](=O)[O-])cc1Br)c1cccc2ccccc12 | 18.2% | -2.4 | 2.51µM* | -8.3% | ?
O=C(CNC(=O)c1ccccc1)OCCCOC(=O)CNC(=O)c1ccccc1 | 8.4% | 4.4 | -22.3% | 107.2% | 2.4%
CCS(=O)(=O)Nc1ccc(Cc2ccc(NS(=O)(=O)CC)cc2)cc1 | -9.8%[7.66 µM] | -3.5 | 1.26µM* | -17.4% | ?
C#CCn1c(C2CC(=O)N(c3ccc(OCC)cc3)C2)nc2ccccc21 (stereo not drawn) | / | / | / | -17.4% | /
C=CCn1c(CC(C)(C)C)nc2ccccc21 | -7.2% | -12.9 | 11.2µM* | 0.1% | -5.5%
CN(CCOc1ccccc1)C(=O)c1ccc2c(c1)OCO2 | -4.8% | 3.5 | / | -16.3% | /
CC1=C(C(=O)OCc2ccccc2)C(c2ccc(Cl)cc2)NC(=O)N1CCCC(=O)O (stereo not drawn) | 40.1% | -18.7 | 15.8µM* | -1.9% | 7.6%
O=C(Cn1cncn1)N/N=C/c1cc([N+](=O)[O-])ccc1O | ? | -27.0 | 8.91µM* | -9.2% | -15.0%
O=C(NCC1CCCO1)c1ccc(CSCc2cccc(F)c2)o1 (stereo not drawn) | 16.7% | 9.8 | ? | 9.1% | -2.1%
CNC(=O)c1cc(Oc2ccc(NC(=O)Nc3ccc(Cl)c(C(F)(F)F)c3)cc2)ccn1 | -41.4% | -7.3 | ? | 12.9% | 8.91µM*
O=C(Nc1ccc(C(=O)OCc2cc(=O)n3c4c(sc3n2)CCCC4)cc1)c1ccccc1 | / | / | / | -4.9% | /
Cc1ccc(-n2c(Cl)c(Cl)nc(Cl)c2=O)cc1 | ? | -4.0 | 2.82µM* | 20.7% | 5.01µM*
Cc1[nH]c2ccccc2c1CCNC(=O)c1ccc2c(c1[N+](=O)[O-])C(=O)c1ccccc1C2=O | -52.8% | 2.7 | 10µM* | 7.9% | ?
CCC(C(=O)NCc1cccnc1)n1nc(C)n2c(cc3occc32)c1=O (stereo not drawn) | 41.3% | -8.4 | -4.4% | -8.2% | -3.8%
COCC1CCCCN1C(=O)c1cc(COc2ccc3ncccc3c2)on1 (stereo not drawn) | 22.1% | 9.7 | -39.5% | 9.0% | 7.08µM*
SMILES | Integrin act MD | Giardia kill | RORg inh | ERG-DNA inh | VP16 counter
CC(=O)N1CC=CC1(CC(C)C)C(=O)O (stereo not drawn) | / | / | 3.4% | / | 2.1%
Oc1c(C(Nc2ccccn2)c2cccnc2)cc(Cl)c2cccnc12 (stereo not drawn) | -9.2% | 8.6 | 3.98µM* | 6.0% | 4.47µM*
CCOc1cc(/C=C(\C#N)C(=O)Nc2ccc(C)cc2)ccc1OCc1cc(=O)n2nc(CC)sc2n1 | / | / | / | -9.9% | /
Cc1ccccc1NC(=O)c1c(C)cc(=O)oc1C | 4.4% | -8.1 | -1.6% | 5.7% | -1.5%
Cc1ccc(NC(=S)N2CCN(Cc3ccccc3)CC2)cc1 | -14.8% | -13.8 | 7.94µM* | 1.3% | -1.4%
C/C(CC(=O)Nc1ccc(Cl)c(C(F)(F)F)c1)=N\NC(=O)c1cnccn1 | 4.47µM* | 2.5 | -13.7% | -2.5% | -18.4%
